Pf Dd2 inh = qHTS Primary assay for Inhibitors of Plasmodium falciparum Dd2 growth in vitro; Potency, µM (highest dose often 28.9 µM), most hits filed as inhibitors; 120,000 compounds, 4.3% hits; P. falciparum Dd2 growth, SYBR Green, 72 h; active = well fitted inhibition curve with a large enough effect; also: nearly all actives have a fitted effect of over 65% in size
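Readout: SYBR Green fluorescence, 485 nm excitation, 535 nm emission, after ~16 h lysis at 37C. Before that, Dd2-infected red cells (2.5% hematocrit) grew 72 h with compound, 29 uM top final concentration.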
Hits are given with their value; i = inactive; [ ] = another dose, or the depositor's remark. The entries come from a sample that favours hits as a whole.

SMILES	Pf Dd2 inh
Cc1[nH]c2ccccc2c1C(c1ccccc1)c1ccc(Cl)s1 (stereo not drawn)	8.91µM
COc1cccc(Nc2cc(CN3CCC(C)(NC(C)=O)CC3)cc(OC)c2)c1	i
Cc1nc(CN2C[C@H](C(=O)NCc3cccc(F)c3)C[C@@H]2c2ccc(F)cc2)cs1	14µM
CN1CCN(c2nc3c(S(=O)(=O)c4ccc(Cl)cc4)nnn3c3ccsc23)CC1	10µM
O=C(NC[C@H]1Cn2ccnc2CO1)c1ccccc1	i
O=C(c1cnccn1)N1CCCCCC1c1nnc(-c2ccccc2)o1 (stereo not drawn)	i
CCOc1ccc(CC(=O)N2CCC3(CC2)C(=O)N(C)c2ccccc23)cc1	i
COC(=O)[C@H]1CN(C(C)=O)CCN1C(C)=O	i
Cc1cc(C)cc(C(=O)N2CCN(c3cc(-c4ccc(Cl)cc4)[nH]n3)CC2)c1	i
COc1ccccc1-c1cc(C(=O)NCCc2ccc(Cl)cc2)c2cnn(C)c2n1	i
Cc1ccc(-c2nnc(C3CN(C(=O)CC4CCCCC4)CC34CCOCC4)o2)cc1 (stereo not drawn)	i
COc1ccc(-c2ccc3nnc(CNC(=O)c4ccc(C)c(C)c4)n3n2)cc1	i
Cc1c(C(=O)Nc2ccc(Br)cc2F)oc2ccc(S(=O)(=O)N3CCC4(CC3)OCCO4)cc12	13µM
Cc1sc2c(c1C)c(=O)n(CCc1ccccc1)c(=O)n2Cc1ccccc1Cl	i
O=C1CC2(CCN(C(=O)c3ccccn3)CC2)Oc2ccccc2N1	i
CCS(=O)(=O)c1ncc(Cl)c(C(=O)N(Cc2ccccc2)Cc2ccco2)n1	i
Cc1noc(C)c1C(=O)N1Cc2ccccc2OC2(CCN(C(=O)CN(C)C)CC2)C1	i
C=CCc1ccccc1OCCN(C)Cc1ccc(S(C)(=O)=O)cc1	i
CSCC(=O)N1CCC(C2CCN(C(C)=O)CC2)C1 (stereo not drawn)	i
COc1ccc(-c2cc3c(ccn3C)c(C(=O)NCCC(N)=O)n2)cc1OC	i
c1cc(OC2CCCCC2)ncc1-c1noc([C@@H]2CCCN2C2CCOCC2)n1	11µM
COC(=O)c1ccc(-c2nc(-c3ccc(OC)c(OC)c3)no2)cc1	i
COc1cc(F)c(C(=O)N2C[C@@H](C(=O)O)[C@H](c3ccccc3)C2)c(F)c1	i
Cc1ccc(-c2cc3c(n2-c2ccccc2F)CC(C)(C)CC3=O)cc1	i
CC(=O)N1CCC(n2c(C)cnc2C2CC2)CC1	i
SMILES	Pf Dd2 inh
CCc1cccc(NC(=O)CCS(=O)(=O)c2cc(Br)cc3c2N(C(C)=O)CC3)c1	i
CCNC(=O)Nc1ccc(OCC(=O)N2CCN(c3ccccn3)CC2)nc1	i
O=C1COC[C@H]([C@H](O)c2ccc(NC(=O)c3ccnc(Cl)c3)cc2)N1	i
COc1ccc(NC(=O)CN2C(=O)NC3(CCC(C)CC3)C2=O)cc1 (stereo not drawn)	i
CC(C)(C)OC(=O)N1CCC(c2c(C(=O)N3CCN(Cc4ccccc4)CC3)cnn2-c2ccc(Cl)cc2)CC1	11.2µM
Cc1cnc(-c2ccncc2)n1C1CCCN(C(=O)C2(c3ccccc3)CC2)C1 (stereo not drawn)	i
CCC(=O)N1CCc2cc(Br)cc(S(=O)(=O)N3CCCC(C(=O)NCc4ccc(OC)cc4)C3)c21 (stereo not drawn)	i
CC(C)(C(=O)N1Cc2cnn(Cc3ccc(F)cc3)c2C1)c1ccccc1	i
CCN(Cc1ccccc1)S(=O)(=O)c1cc(Br)cc2c1N(C(=O)C1CC1)CC2	7.9µM
CC(=O)N1CCc2c(sc3c2c(=O)n(Cc2ccccc2)c(=O)n3Cc2ccc(Cl)cc2)C1	i
COc1ccc(OCC(=O)Nc2c(C(=O)N3CCN(c4ccccc4)CC3)oc3ccccc23)cc1	11.2µM
CNC(=O)C1CCN(C(=O)N2CC(C)Oc3ccc(C)cc32)CC1 (stereo not drawn)	i
COc1ccc(CN2CC3(CCN(C(=O)c4cccs4)CC3)C2=O)cc1	i
CC(=O)N1CCCC1c1nc(C2CN(S(=O)(=O)c3cccnc3)C2)no1 (stereo not drawn)	i
Cn1cccc1C(=O)N[C@H]1C[C@@H](C(=O)O)N(C(=O)CSCC(=O)N2C[C@@H](NC(=O)c3cccs3)C[C@H]2C(=O)O)C1	i
CN(C)CCNC(=O)c1nc2nc(-c3ccccc3)c(-c3ccccc3O)cc2n1C	5.62µM
Cc1nc2c(C(=O)NCCc3ccc(Cl)cc3)c[nH]n2c(=O)c1Cc1ccccc1F	i
CC(=O)Nc1ccc(Nc2ncnc3c2c(-c2ccccc2)cn3-c2ccc(C)c(Cl)c2)cc1	7.1µM
COc1ccc(-c2noc([C@@H](C)NC(=O)C3CCCCC3)c2C(=O)O)cc1	i
COC1CCC12CCN(C(=O)c1cccc(C#N)c1)CC2 (stereo not drawn)	i
COc1nnc(-c2ccc(N3CCCCC3)c(NC(=O)c3ccc(C)cc3)c2)c2ccccc12	i
CCOc1ccc(NC(=O)C2CCN(C(=O)N3CC(C)Oc4ccc(Cl)cc43)CC2)cc1 (stereo not drawn)	12.6µM
CC[C@H]1CN(S(=O)(=O)c2ccc(OC)cc2)CC[C@H]1CC(=O)NCc1cccc2ccccc12	i
Cc1ncsc1CN1C[C@@H](NC(=O)c2cccnc2)C[C@H]1CO	i
Cc1nc(C)c(C(=O)NCC23CCC=C2N(CC2CC2)C(=O)CC3)s1 (stereo not drawn)	i
SMILES	Pf Dd2 inh
COCCNc1ncc(-c2cccc(F)c2)c2c1OCC2	i
CC(C)N(C)Cc1nnnn1CC(=O)NCc1cn[nH]c1-c1ccc(F)cc1	i
COc1ccc(C2(C(=O)N3CCC(c4n[nH]c(=O)n4-c4ccccc4)CC3)CC2)cc1	i
COC(=O)c1cccc(NC(=S)N[C@H]2CO[C@H]3[C@@H]2OC[C@@H]3n2nnnc2Oc2cccc(N3CCOCC3)c2)c1	i
COc1ccc(CCNC(=O)c2noc(-c3ccc[nH]c3=O)n2)cc1OC	i
CC(C)c1ccc(CN2CC(CN[S+](=O)([O-])c3ccccc3)C3(C2)CN(c2ccccc2)C3)cc1 (stereo not drawn)	i
CCOC(=O)c1c(NC(=O)c2ccccc2OCC)sc2c1CCC(CC)C2 (stereo not drawn)	i
Cc1cc(C)c(NC(=O)Cn2c(=O)n(Cc3ccc(C(=O)NCc4ccc5c(c4)OCO5)cc3)c(=O)c3ccccc32)c(C)c1	i
CCN1CCN(CC(O)COc2cccc(CN(C)Cc3cc(C)on3)c2)CC1 (stereo not drawn)	i
CNCCN1C(=O)CC[C@H]2CN(C(=O)c3cnc4nc(C)[nH]n4c3=O)CC[C@H]21	i
Cc1ccc(S(=O)(=O)N2CCCCCC2c2nnc(C)o2)c(C)c1 (stereo not drawn)	i
CCNC(=O)N1CCC(CCOc2ccccc2)C1 (stereo not drawn)	i
CC1CCN(C(=O)Cn2c(=O)n(CC3CCC(C(=O)NC(C)C)CC3)c(=O)c3sccc32)CC1 (stereo not drawn)	i
Cn1ncc2c(NCCc3cn4ccccc4n3)nc(C3CCCC3)nc21	i
O=C(Nc1nc2n(n1)C(c1ccc(F)cc1)C=C(c1ccccc1)N2)c1cccc([N+](=O)[O-])c1 (stereo not drawn)	3.2µM
COc1ccc(OCC(=O)Nc2ccc(-c3nc4cc(Cl)ccc4o3)cc2)cc1	i
O=C(c1cc(-c2cccs2)[nH]n1)N1CCc2c(nc(-c3ccccc3)[nH]c2=O)C1	i
CC(C)CCN1C(=O)CC[C@]2(C(=O)N3CCN(c4ccc(F)cc4)CC3)CCCC[C@@H]12	10µM
Cc1ccc(C2c3c(-c4ccccc4O)n[nH]c3C(=O)N2CCc2ccccc2)cc1 (stereo not drawn)	10µM
CCCCN(CC)CCCNC(=O)c1cn(C)c(=O)c2c1c1ccccc1n2C	i
CC(=O)N(C1CC1)C1CCOC2(CCN(C(=O)c3cccc4nccnc34)CC2)C1 (stereo not drawn)	i
Cc1cc(C)cc(-n2c(SCC(=O)NCc3ccc(F)cc3)nc3c([nH]c4ccccc43)c2=O)c1	11µM
Cc1cc(Cl)ccc1-c1ccc(C=O)cc1	i
